# Values joined by “and” are separate entries in the source; they are usually repeats but may differ in a detail not shown here. Equal entries are not always repeated. Inconclusive results are not listed. Where a call stands in place of a potency, no number is given. Where a structure was tested more than once in an assay, its records may differ in their call. Active and inactive are the calls of the source. Unless noted, the call rests on the fitted dose curve; in most records, active means well fitted curve in the direction sought with a large enough effect in the repeat runs; inconclusive means weak or mixed curves; inactive means no such curve, though single readings can be large; an effect the other way counts as inactive or inconclusive.
# Experiments:
# [1] = A CellTox Green Cytotoxicity Assay to monitor cytotoxicity in HepG2 cells - 8 hour (AID 1224890); further: nearly all actives have a fitted effect of over 45% in size
# Summary of the method: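 Nonlytic assay: viable cells exclude the dye, so fluorescence scales with cell death. HepG2 at 600 cells/well, compounds added after 5 h, signal read across 40 h.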
# [2] = qHTS assay to identify small molecule antagonists of the estrogen receptor alpha (ER-alpha) signaling pathway using the BG1 cell line in the presence of 0.1 nM 17-beta-estradiol - cell viability counter screen (AID 1259241); further: nearly all actives have a fitted effect of over 40% in size
# Summary of the method: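 Estradiol-stimulated (0.1 nM) VM7Luc4E2 cells exposed to compounds 22 hr; viability measured by fluorescence of cleaved CellTiter-Fluor substrate after 30 min.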
# [3] = qHTS assay to identify small molecule antagonists of the androgen receptor (AR) signaling pathway using the MDA cell line in the presence of 0.5 nM R1881 - cell viability counter screen (AID 1259242); further: nearly all actives have a fitted effect of over 45% in size
# Summary of the method: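 R1881 at 0.5 nM final stimulated MDA-kb2 cells during 16 hr compound treatment at 37C. Cytotoxicity read: CellTiter-Fluor fluorescence after 30 min.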
# [4] = biological target: Estrogen receptor (Homo sapiens) (UniProt P03372); test: qHTS assay to identify small molecule antagonists of the estrogen receptor alpha (ER-alpha) signaling pathway using the BG1 cell line in the presence of 0.1 nM 17-beta-estradiol (AID 1259244); further: nearly all actives have a fitted effect of over 50% in size
# Chain of Estrogen receptor (Homo sapiens) (P03372 whole entry, looked up): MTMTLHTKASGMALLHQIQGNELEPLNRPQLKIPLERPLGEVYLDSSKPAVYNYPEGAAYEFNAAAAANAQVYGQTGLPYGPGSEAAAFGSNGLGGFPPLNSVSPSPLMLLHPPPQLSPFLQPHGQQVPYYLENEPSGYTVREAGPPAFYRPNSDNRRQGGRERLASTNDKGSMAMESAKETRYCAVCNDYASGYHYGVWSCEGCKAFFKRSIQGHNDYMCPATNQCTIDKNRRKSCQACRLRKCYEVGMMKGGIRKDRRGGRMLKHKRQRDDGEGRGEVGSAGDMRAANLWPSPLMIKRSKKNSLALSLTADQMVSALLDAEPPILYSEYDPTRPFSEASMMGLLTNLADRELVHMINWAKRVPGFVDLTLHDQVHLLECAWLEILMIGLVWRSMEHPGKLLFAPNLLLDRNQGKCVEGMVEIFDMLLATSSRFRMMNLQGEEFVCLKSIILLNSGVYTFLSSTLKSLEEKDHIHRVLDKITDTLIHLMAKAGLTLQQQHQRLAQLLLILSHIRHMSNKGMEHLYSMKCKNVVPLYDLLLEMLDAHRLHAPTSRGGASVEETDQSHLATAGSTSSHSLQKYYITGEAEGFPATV
# Summary of the method: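 VM7Luc4E2; 4xERE-luciferase; 0.1 nM E2 final; 22 h co-incubation, 37C; ONE-Glo luminescence after 30 min at room temperature.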
# [5] = qHTS assay to identify small molecule phospholipidosis (PLD) inducers (AID 1259344; active means well fitted curve in the direction sought with a large enough effect; an effect the other way counts as inactive or inconclusive)
# Summary of the method: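 Fluorescent phospholipid staining (LipidTOX Red) measured by automated microscopy in fixed HepG2 cells after 24 h treatment; nuclei counterstained with Hoechst 33342; amiodarone as reference inducer.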
# [6] = qHTS assay to identify small molecule HDAC inhibitors (AID 1259364); further: potency means the concentration at half of the fitted maximal effect;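 further: wild-type HCT-116 cells with endogenous class I/II HDAC activity; nearly all actives have a fitted effect of over 45% in size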
# Summary of the method: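 Relative class I and II HDAC activity is taken from the luminogenic signal in HCT-116 cells, with compound exposure 2 hr and reagent development 30 min at room temperature.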
# [7] = qHTS assay to identify small molecule HDAC inhibitors - cell viability counter screen (AID 1259365); further: series mostly up to about 92 µM; nearly all actives have a fitted effect of over 50% in size
# Summary of the method: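 After overnight seeding at 1,500 cells per well, wild-type HCT-116 cultures took up compounds in DMSO for 2hr at 37 C. Viable cell content came from luminescence with CellTiter-Glo.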
# [8] = qHTS assay to identify small molecule antagonists of the sonic hedgehog signaling (Shh) pathway - cell viability counter screen (AID 1259367); further: nearly all actives have a fitted effect of over 55% in size; further: potency means the concentration at half of the fitted maximal effect
# Summary of the method: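 Using CellTiter-Fluor, viability of Gli1-Luc reporter 3T3 cells is read by fluorescence in the wells used for the Shh luciferase assay. Treatment lasts 23 hr with conditioned medium, then reagent 1 hr at 37C.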
# [9] = qHTS assay to identify small molecule agonists of the sonic hedgehog signaling (Shh) pathway (AID 1259368; calls by dose curve;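 further: NIH/3T3-derived 3T3Gli1-Luc cells carrying a stable Gli1-driven firefly luciferase reporter; series mostly up to about 92 µM; nearly all actives have a fitted effect of over 15% in size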)
# Summary of the method: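 Mouse fibroblast (NIH/3T3) reporter cells with stably integrated Gli1-Luc were treated 24 hr with compound; firefly luciferase luminescence served as the read-out.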
# [10] = qHTS assay to identify small molecule antagonists of the sonic hedgehog signaling (Shh) pathway (AID 1259369; calls by dose curve; further: nearly all actives have a fitted effect of over 45% in size; further: potency means the concentration at half of the fitted maximal effect)
# Summary of the method: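 Conditioned medium drives Shh signalling in 3T3Gli1-Luc cells; compounds in DMSO co-applied, 24hr at 37 C, then luciferase luminescence.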
# [11] = biological target: Estrogen receptor beta (Homo sapiens) (UniProt Q92731); test: qHTS assay to identify small molecule agonists of the estrogen receptor beta (ER-beta) signaling pathway (AID 1259377; active means well fitted activation curve with a large enough effect in the signal ratio in the repeat runs, not every such curve was filed as active; the % refers to the signal ratio)
# Chain of Estrogen receptor beta (Homo sapiens) (Q92731 whole entry, looked up): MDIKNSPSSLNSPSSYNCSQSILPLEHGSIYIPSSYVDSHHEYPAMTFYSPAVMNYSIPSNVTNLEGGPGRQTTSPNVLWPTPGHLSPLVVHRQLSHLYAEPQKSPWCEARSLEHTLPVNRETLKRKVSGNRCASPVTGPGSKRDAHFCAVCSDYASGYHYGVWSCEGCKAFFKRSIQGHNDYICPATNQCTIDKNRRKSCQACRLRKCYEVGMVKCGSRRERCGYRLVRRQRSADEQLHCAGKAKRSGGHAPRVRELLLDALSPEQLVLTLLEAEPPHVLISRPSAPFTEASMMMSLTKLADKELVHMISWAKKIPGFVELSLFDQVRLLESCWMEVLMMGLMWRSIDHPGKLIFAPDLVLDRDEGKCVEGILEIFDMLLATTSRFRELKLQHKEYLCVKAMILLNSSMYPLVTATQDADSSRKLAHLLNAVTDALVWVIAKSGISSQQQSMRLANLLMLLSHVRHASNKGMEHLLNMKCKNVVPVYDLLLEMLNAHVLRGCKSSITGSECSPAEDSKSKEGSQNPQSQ
# Summary of the method: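 Read-out: beta-lactamase FRET fluorescence. Cell line: ER-beta-UAS-bla HEK293T in 2% charcoal-stripped FBS. Exposure: 16 hr at 37C. Substrate step: 2 h at room temperature.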
# [12] = biological target: Estrogen receptor beta (Homo sapiens) (UniProt Q92731); test: qHTS assay to identify small molecule antagonists of the estrogen receptor beta (ER-beta) signaling pathway (AID 1259378; active means well fitted inhibition curve with a large enough effect in the signal ratio in the repeat runs, not every such curve was filed as active; the % refers to the signal ratio)
# Summary of the method: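 Antagonist mode: compounds added to beta-lactamase reporter HEK293T ER-beta-UAS cells stimulated with E2 (1nM final), 16 hr at 37C. LiveBLAzer B/G FRET substrate, 2 hours room temperature, fluorescence read-out.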
# [13] = qHTS assay to identify small molecule agonists of the androgen receptor (AR) signaling pathway in the presence of an antagonist - cell viability counter screen (AID 1259379);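 further: MDA-kb2 human breast cancer cells carrying an MMTV luciferase reporter; series mostly up to about 92 µM; nearly all actives have a fitted effect of over 25% in size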
# Summary of the method: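 A CellTiter-Fluor read-out measured viability of MDA-kb2 reporter cells (MMTV promoter with AR and GR response elements). Treatment: nilutamide 3.0uM final with compounds at 15 concentrations, 16 hr, 37C, 0% CO2.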
# [14] = qHTS assay to identify small molecule agonists of the estrogen receptor beta (ER-beta) signaling pathway - cell viability counter screen (AID 1259380); further: nearly all actives have a fitted effect of over 30% in size
# Summary of the method: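 Cells used were ER-beta-UAS-bla HEK293T in medium with 2% charcoal-stripped FBS. They were treated for 16 hr at 37C. Viability came from CellTiter-Glo luminescence.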
# [15] = qHTS assay to identify small molecule antagonists of the estrogen receptor beta (ER-beta) signaling pathway - cell viability counter screen (AID 1259382); further: series mostly up to about 92 µM; nearly all actives have a fitted effect of over 55% in size
# Summary of the method: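 Agonist-stimulated (1nM E2) ER-beta-UAS-bla HEK293T cells are incubated with library compounds for 16 hr at 37C. Cell viability is then assessed in the reporter-assay wells by adding CellTiter-Glo and reading luminescence after 30 min.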
# [16] = biological target: Estrogen receptor (Homo sapiens) (UniProt P03372); test: qHTS assay to identify small molecule agonists of the estrogen receptor alpha (ER-alpha) signaling pathway in the presence of an antagonist (AID 1259383; calls by dose curve; further: nearly all actives have a fitted effect of over 15% in size; further: potency means the concentration at half of the fitted maximal effect; on activation: top concentration of the series differs between compounds)
# Summary of the method: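 Using VM7Luc4E2 cells seeded 24hr before treatment, antagonist ICI-182,780 (10.0nM final) was added, followed by compounds at 15 concentrations. Plates incubated 22hr; ONE-Glo luminescence quantified reporter activity.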
# [17] = qHTS assay to identify small molecule agonists or antagonists of the thyroid stimulating hormone receptor (TSHR) signaling pathway - wild type cell line counter screen (AID 1259384; calls by dose curve)
# Summary of the method: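 Counter screen in untransfected Hek293: compounds (15-point titration, triplicate) plus phosphodiesterase inhibitor Ro20-1724 added after 18 h plating; 30 min RT. Intracellular cAMP via competitive d2/cryptate immunoassay, 1 h incubation.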
# [18] = biological target: Thyrotropin receptor (Homo sapiens) (UniProt P16473); test: qHTS assay to identify small molecule antagonists of the thyroid stimulating hormone receptor (TSHR) signaling pathway (AID 1259385; calls by dose curve; further: nearly all actives have a fitted effect of over 20% in size)
# Chain of Thyrotropin receptor (Homo sapiens) (P16473 whole entry, looked up): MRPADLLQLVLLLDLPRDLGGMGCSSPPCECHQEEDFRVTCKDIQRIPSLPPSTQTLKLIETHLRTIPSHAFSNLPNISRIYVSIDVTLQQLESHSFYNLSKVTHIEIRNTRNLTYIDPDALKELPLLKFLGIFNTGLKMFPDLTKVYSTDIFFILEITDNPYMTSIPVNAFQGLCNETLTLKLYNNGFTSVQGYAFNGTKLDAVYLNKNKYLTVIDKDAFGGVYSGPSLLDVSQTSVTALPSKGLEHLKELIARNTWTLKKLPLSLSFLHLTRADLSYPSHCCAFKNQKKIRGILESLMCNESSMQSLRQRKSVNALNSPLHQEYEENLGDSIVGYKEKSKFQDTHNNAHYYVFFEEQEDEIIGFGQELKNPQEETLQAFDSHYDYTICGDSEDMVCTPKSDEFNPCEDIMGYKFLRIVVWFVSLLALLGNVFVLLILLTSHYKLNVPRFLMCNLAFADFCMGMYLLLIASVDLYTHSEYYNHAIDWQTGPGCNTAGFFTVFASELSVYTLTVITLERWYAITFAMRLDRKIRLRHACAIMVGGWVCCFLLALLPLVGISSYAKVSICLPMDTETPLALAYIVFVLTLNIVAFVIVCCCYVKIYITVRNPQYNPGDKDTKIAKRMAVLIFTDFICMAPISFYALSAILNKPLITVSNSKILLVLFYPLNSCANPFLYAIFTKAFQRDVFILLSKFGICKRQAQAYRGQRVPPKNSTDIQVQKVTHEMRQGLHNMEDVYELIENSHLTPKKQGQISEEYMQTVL
# Summary of the method: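 Antagonist mode: compound-treated TSHR-expressing HEK293 cells were stimulated with 1.5 ng/mL TSH (final) in presence of Ro20-1724 for 30 min at RT. HTRF cAMP detection after 1 h; each compound tested at 15 concentrations, triplicate.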
# [19] = qHTS assay to identify small molecule agonists of the sonic hedgehog signaling (Shh) pathway - cell viability counter screen (AID 1259366); further: nearly all actives have a fitted effect of over 50% in size; further: potency means the concentration at half of the fitted maximal effect
# Summary of the method: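 Same-well cytotoxicity read. Gli1-Luc reporter 3T3 cells; compounds 24hr, 37C/5% CO2; CellTiter-Fluor fluorescence.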
# [20] = biological target: Androgen receptor (Homo sapiens) (UniProt P10275); test: qHTS assay to identify small molecule agonists of the androgen receptor (AR) signaling pathway in the presence of an antagonist (AID 1259381; calls by dose curve; further: nearly all actives have a fitted effect of over 15% in size; further: potency means the concentration at half of the fitted maximal effect)
# Chain of Androgen receptor (Homo sapiens) (P10275 whole entry, looked up): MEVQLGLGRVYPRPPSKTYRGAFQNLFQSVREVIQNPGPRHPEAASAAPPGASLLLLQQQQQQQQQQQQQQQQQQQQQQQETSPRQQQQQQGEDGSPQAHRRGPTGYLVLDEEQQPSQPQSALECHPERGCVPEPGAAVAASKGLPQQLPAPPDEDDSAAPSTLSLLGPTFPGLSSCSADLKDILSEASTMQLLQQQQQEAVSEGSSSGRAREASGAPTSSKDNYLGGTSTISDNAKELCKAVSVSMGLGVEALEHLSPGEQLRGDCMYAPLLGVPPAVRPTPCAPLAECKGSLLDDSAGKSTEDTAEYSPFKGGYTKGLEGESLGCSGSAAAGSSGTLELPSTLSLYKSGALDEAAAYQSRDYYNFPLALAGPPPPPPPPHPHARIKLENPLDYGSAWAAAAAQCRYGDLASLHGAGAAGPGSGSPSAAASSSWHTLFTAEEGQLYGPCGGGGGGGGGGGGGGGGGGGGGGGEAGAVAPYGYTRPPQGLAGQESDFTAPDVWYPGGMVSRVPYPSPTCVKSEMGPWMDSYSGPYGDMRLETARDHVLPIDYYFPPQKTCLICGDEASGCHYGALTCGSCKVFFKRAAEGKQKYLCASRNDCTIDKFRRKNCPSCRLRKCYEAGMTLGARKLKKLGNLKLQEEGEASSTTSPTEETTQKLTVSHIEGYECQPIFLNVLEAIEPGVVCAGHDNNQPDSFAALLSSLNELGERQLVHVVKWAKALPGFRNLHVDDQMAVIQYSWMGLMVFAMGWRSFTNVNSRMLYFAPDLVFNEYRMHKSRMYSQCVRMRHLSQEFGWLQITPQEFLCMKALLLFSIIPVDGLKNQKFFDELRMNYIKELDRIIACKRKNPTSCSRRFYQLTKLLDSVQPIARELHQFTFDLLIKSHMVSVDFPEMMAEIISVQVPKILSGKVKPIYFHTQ
# Summary of the method: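 Using human MDA-kb2 cells with an MMTV promoter–luciferase construct (AR and GR response elements), agonist activity is scored under 3.0uM nilutamide (final) co-treatment; 16hr incubation, 37C, luminescence readout via ONE-Glo.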
SMILES,Potency [1],Potency [2],Potency [3],Potency [4],outcome [5],Potency [6],outcome [7],Potency [8],outcome [9],Potency [10],outcome [11],Potency [12],Potency [13],Potency [14],Potency [15],Potency [16],outcome [17],outcome [18],Potency [19],Potency [20]
NNC(=O)c1ccncc1,inactive,inactive,inactive,inactive,inactive,inactive,inactive,inactive,inactive,inactive,inactive,inactive,inactive,inactive,inactive,inactive,inactive,inactive,–,–
NC(N)=O,inactive,inactive,inactive,inactive,inactive,inactive,inactive,16.3 µM (active) and inactive,inactive,7.28 µM (active) and inactive and 68.6 µM (active),inactive,inactive,inactive,inactive,inactive,inactive,inactive,inactive,23 µM (active) and inactive,–
NC(N)=NC(=O)c1nc(Cl)c(N)nc1N,inactive,inactive,inactive,inactive,inactive,inactive,inactive,inactive,inactive,inactive,inactive,inactive,inactive,inactive,inactive,inactive,inactive,inactive,–,–
Oc1ccc(/C=C/c2cc(O)cc(O)c2)cc1,inactive,inactive,inactive,inactive,inactive,1.95 µM (active) and 1.22 µM (active) and 2.98 µM (active),inactive,30.9 µM (active) and 27.3 µM (active),inactive,9.78 µM (active) and 17.2 µM (active),–,–,inactive,inactive,inactive,4.37 µM (active) and 8.63 µM (active) and 13.3 µM (active),inactive,inactive,21.9 µM (active) and 24.3 µM (active),1.95 µM (active)
Cn1c(=O)c2[nH]cnc2n(C)c1=O,inactive,inactive,inactive,inactive,inactive,inactive,inactive,inactive,inactive,inactive,–,–,inactive,inactive,inactive,inactive,inactive,inactive,inactive,–
O=C(O)CCCCC(=O)O,inactive,inactive,inactive,inactive,inactive,inactive,inactive,inactive,inactive,inactive,–,–,inactive,inactive,inactive,inactive,inactive,inactive,inactive,–
Cc1cc(=O)n(-c2ccccc2)n1C,inactive,inactive,inactive,inactive,inactive,inactive,inactive,inactive,inactive,inactive,inactive,inactive,inactive,inactive,inactive,inactive,–,–,inactive,inactive

# — PubChem BioAssay (Tox21)
